Results reported in publication PMC4336329 (PLoS ONE, 2015).
About 14,000 (4.5%) of roughly 310,000 compounds showed an effect of 50% or more. The effect is printed as a negative number. The full list was thinned out, with strong results kept by preference.

Each molecule was assayed against human ether-à-go-go-related gene (hERG) potassium channel (human, UniProt Q12809) (assay: primary screen, population patch clamp on CHO cells stably expressing hERG; higher = less effect of the substance).
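Note: peak tail current of the secondary pulse compared with the same well before compound.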

human ether-à-go-go-related gene (hERG) potassium channel, sequence (Q12809 whole entry, looked up): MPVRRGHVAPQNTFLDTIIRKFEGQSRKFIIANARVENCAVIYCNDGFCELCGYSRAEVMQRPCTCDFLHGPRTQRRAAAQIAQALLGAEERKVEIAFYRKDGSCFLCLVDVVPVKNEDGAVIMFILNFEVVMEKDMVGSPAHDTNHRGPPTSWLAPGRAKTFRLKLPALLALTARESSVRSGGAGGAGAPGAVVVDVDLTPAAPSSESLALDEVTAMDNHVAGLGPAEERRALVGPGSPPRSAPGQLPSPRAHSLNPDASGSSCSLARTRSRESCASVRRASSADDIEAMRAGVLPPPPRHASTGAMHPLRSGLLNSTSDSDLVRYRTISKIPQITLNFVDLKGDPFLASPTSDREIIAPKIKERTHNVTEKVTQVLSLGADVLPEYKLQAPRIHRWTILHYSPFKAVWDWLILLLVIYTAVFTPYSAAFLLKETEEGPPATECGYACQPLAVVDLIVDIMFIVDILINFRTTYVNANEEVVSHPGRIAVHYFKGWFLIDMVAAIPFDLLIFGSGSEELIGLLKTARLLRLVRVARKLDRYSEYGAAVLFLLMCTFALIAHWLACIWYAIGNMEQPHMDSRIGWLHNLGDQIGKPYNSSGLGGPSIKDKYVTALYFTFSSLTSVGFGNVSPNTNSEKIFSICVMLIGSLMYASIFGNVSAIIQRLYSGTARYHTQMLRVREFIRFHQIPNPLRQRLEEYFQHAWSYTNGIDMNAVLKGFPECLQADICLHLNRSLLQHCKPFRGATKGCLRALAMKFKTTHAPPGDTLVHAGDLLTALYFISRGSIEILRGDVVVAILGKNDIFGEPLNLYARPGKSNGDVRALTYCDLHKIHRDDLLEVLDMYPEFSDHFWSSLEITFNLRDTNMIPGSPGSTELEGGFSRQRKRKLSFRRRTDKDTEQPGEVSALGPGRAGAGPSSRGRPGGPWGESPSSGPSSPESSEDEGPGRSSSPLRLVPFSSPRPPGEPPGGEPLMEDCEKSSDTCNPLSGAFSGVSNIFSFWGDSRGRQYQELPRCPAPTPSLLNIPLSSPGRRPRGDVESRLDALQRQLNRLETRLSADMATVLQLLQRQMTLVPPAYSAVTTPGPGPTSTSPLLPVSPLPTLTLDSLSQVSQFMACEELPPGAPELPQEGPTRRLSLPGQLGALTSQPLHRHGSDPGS

Row | Structure (SMILES) | hERG current change (%, negative = inhibition) at 10uM [%]
1 | Cc1ccc(CN2CCC(n3nccc3NC(=O)CCOc3ccccc3)CC2)cc1C | -48.2
2 | c1ccc2c(N3CCCCC3)nc(N3CCOCC3)nc2c1 | -33.7
3 | Cc1ccnc(NS(=O)(=O)c2ccccc2)c1 | 15.2
4 | CS(=O)(=O)N(CC(=O)Nc1ccccc1-c1ccccc1)c1ccccc1 | -0.135
5 | COc1ccc(NC(=O)CN(C2CCCCC2)S(C)(=O)=O)cc1Cl | -18.4
6 | CCN(CC)C(=O)c1cn(-c2cccc(OC)c2)c(=O)c2ccccc12 | 9.66
7 | O=C(c1cc(-c2ccc(Cl)cc2Cl)on1)N1CCCC1 | -0.203
8 | O=C(CNC(=O)c1ccc(F)cc1)NCc1ccccn1 | -1.73
9 | c1cc2c3c(cccc3c1)C(N1CCCCC1)=N2 | -66.2
10 | COCC1CCCN(Cc2cn[nH]c2-c2cc3ccccc3o2)C1 (stereo not drawn) | -47.5
11 | C/C(CC(=O)Nc1ccc([N+](=O)[O-])cc1)=N/NC(=O)C1C2CCCCC21 (stereo not drawn) | -21.7
12 | O=C(CN(c1cccc(C(F)(F)F)c1)S(=O)(=O)c1ccccc1)N1CCOCC1 | -30.5
13 | CCN1CCCC1CNC(=O)C(=O)NCCc1ccc(OC)c(OC)c1 (stereo not drawn) | -1.49
14 | O=C(CNS(=O)(=O)c1ccc(F)cc1)N1CCCC1 | 12
15 | CN1CCN(c2ccc(NC(=S)NC(=O)c3cccc4ccccc34)cc2)CC1 | -51
16 | O=C(CCNC(=O)c1ccc([N+](=O)[O-])cc1)Nc1cccc(S(=O)(=O)N2CCCCC2)c1 | -55.2
17 | Cc1ccc(-n2c(O)c(C=NCCCn3ccnc3)c(=O)[nH]c2=O)cc1 | 19.6
18 | COc1ccc2sc(N(CCCN(C)C)C(=O)c3ccc(C(=O)c4ccccc4)cc3)nc2c1.Cl | -77.3
19 | CCOc1ccc(C2NCCc3cc(OC)c(OC)cc32)cc1OC (stereo not drawn) | 12.3
20 | CCOc1ccc(-c2nnc(SCc3nc4ccccc4[nH]3)n2N)cc1 | -34.3
21 | Cc1cc(Br)ccc1OCCCCNCCO.O=C(O)C(=O)O | -28.1
22 | C/C(=N/NC(=O)c1ccc(Br)o1)c1cccc(NC(=O)c2ccc(F)cc2)c1 | -58.9

Row | Structure (SMILES) | hERG current change (%, negative = inhibition) at 10uM [%]
23 | CC(=O)Nc1ccc(CN2CCN(CCc3ccccc3)C(CCO)C2)cc1 (stereo not drawn) | -51.8
24 | O=S1(=O)CCN=C2SC3=C(CCCC3)N21 | 1.25
25 | CCOc1ccc(N(C(=O)/C=C/C(=O)Nc2cc(C)on2)C(C(=O)NC2CCCC2)c2ccccc2C)cc1 (stereo not drawn) | -6.96
26 | CC(C)Oc1ccc(C2CC(=O)N(c3ccccc3)C2=O)cc1 (stereo not drawn) | 6.47
27 | CCC(C)NC(=O)c1cnn2c1NC(c1cccs1)CC2C(F)(F)F (stereo not drawn) | -11.3
28 | Clc1nc(-c2ccccc2)ncc1Oc1ccccc1 | 14.6
29 | CN1CCN(c2ccc(S(=O)(=O)N3CCCCC3)cc2[N+](=O)[O-])CC1 | -48
30 | COc1ccc(C(=O)C2CCN(C(=S)NCC3CCCO3)CC2)cc1 (stereo not drawn) | -7.23
31 | COc1ccc(S(=O)(=O)N(C)C)cc1NC(=O)COC(=O)c1nc2nccc(C)n2n1 | 9.68
32 | COc1cc(C(=O)NCC2CCCCC2)cc(OC)c1OC | -67.3
33 | Nn1c(SCC(=O)N2CCCc3ccccc32)nnc1-c1ccccc1 | 2.21
34 | Clc1ccc(SCc2nc3ccccc3[nH]2)cc1 | -11.2
35 | Cc1ccccc1NC(=O)CSc1nc(N)c(C#N)c(-c2cccs2)c1C#N | 6
36 | CS(=O)(=O)N1CCC(C(=O)Nc2cc(Cl)cc(Cl)c2)CC1 | 4.85
37 | CC(C)OC(=O)c1c(N)n(Cc2ccco2)c2nc3ccccc3nc12 | -31.4
38 | CCCCNC(=O)Cn1cnc2ccc(S(=O)(=O)N3CCC(C)CC3)cc2c1=O | 2.68
39 | CCO.N#Cc1c(SC(C(=O)O)c2ccccc2)nc2c(c1-c1cccs1)CCCC2 (stereo not drawn) | 25.2
40 | CCOc1ccc(S(=O)(=O)N2CCC(C(=O)NCCc3ccccc3)CC2)cc1 | 29.1
41 | COc1cccc(NC(=O)CSc2nc3ccccc3c(=O)n2CCCC(=O)NCCCN2CCOCC2)c1 | -59.8
42 | COc1ccc(C2C(C(=O)c3ccc(C)o3)=C(O)C(=O)N2Cc2ccco2)cc1OC (stereo not drawn) | 21
43 | Cc1nn(-c2ccccn2)c2nc(-c3cccs3)cc(C(=O)NCc3ccco3)c12 | -67.3
44 | O=C(c1cccc(S(=O)(=O)N2CCCC2)c1)N(Cc1ccco1)C1CCS(=O)(=O)C1 (stereo not drawn) | -21.8

Row | Structure (SMILES) | hERG current change (%, negative = inhibition) at 10uM [%]
45 | O=C(CSc1nc2ccccc2c(=O)n1Cc1ccco1)NCCN1C(=O)CSC1=O | -61.4
46 | CCCNC(=O)c1cc2cc([N+](=O)[O-])ccc2s1 | -9.82
47 | CCc1ccc(CCC(=O)Nc2ccc(C)c(C)c2)o1 | -20.8
48 | CC(C(=O)OCC(=O)c1ccc(F)cc1)N1C(=O)C2C3C=CC(C3)C2C1=O (stereo not drawn) | -15.4
49 | O=[N+]([O-])c1ccc(CN2CCC(Cc3ccccc3)CC2)cc1 | -55.1
50 | O=C(c1ccc(F)cc1)N1CCN(Cc2ccccc2)CC1 | 0.241
51 | O=C(c1ccc(Cl)c(S(=O)(=O)N2CCCCCC2)c1)N1CCCCC1 | -20.7
52 | COc1cccc2sc(N(CCCN(C)C)C(=O)C(c3ccccc3)c3ccccc3)nc12.Cl | -72.7
53 | O=C1CC(N2CCN(Cc3ccc(Cl)cc3)CC2)C(=O)N1CCc1ccccc1 (stereo not drawn) | -37.4
54 | COc1cccc(/C=C2/Oc3ccccc3N(CC(=O)NCC3CCCO3)C2=O)c1 (stereo not drawn) | 14
55 | CNC(=S)N(Cc1cc2cc(C)cc(C)c2[nH]c1=O)C1CCCC1 | -3.94
56 | Cc1cc(C(F)(F)F)nn1Cc1ccc(C(=O)NCc2ccco2)o1 | 5.14
57 | O=C(NCc1cccnc1)Nc1cccc(Cl)c1 | 15
58 | COc1ccc2[nH]c(CN3CCC(n4nccc4NC(=O)C4CC4)CC3)c(C)c2c1 | -63.3
59 | COc1ccc(CNC(=O)CCn2c(=O)oc3ccccc32)cc1 | -5.31
60 | CC(C)(C)C(=O)N1CCN(c2ncnc3scc(-c4ccccc4)c23)CC1 | -30
61 | CC(C)C[C@H]1CN=C(Nc2ccccc2)N1CCCC1CCCC1 | -65.9
62 | Cc1cccc(-c2nc(CN3CCCC(C(=O)NC4CCCCC4)C3)c(C)o2)c1 (stereo not drawn) | -60.4
63 | CC1(c2ccccc2)NC(=O)N(CC(=O)Nc2ccccc2C(=O)NC2CC2)C1=O (stereo not drawn) | -22.5
64 | COc1ccc(CN2CC[C@H]3C=CC[C@@H](C(=O)N4CCOCC4)[C@H]3C2=O)cc1OC | 7.75
65 | CN1CCN(c2ccc(NC(=S)NC(=O)c3cccc4c(Br)cccc34)cc2)CC1 | 16.2
66 | CC(C)NS(=O)(=O)c1ccc(NCCCn2ccnc2)c([N+](=O)[O-])c1 | -1.68

Row | Structure (SMILES) | hERG current change (%, negative = inhibition) at 10uM [%]
67 | O=C(Nc1nnc(SCc2ccc(F)cc2)s1)c1cccnc1Cl | 2.48
68 | COc1cc2c(cc1NC(=O)C(C)OC(=O)c1ccc(S(=O)(=O)Nc3ccccc3Cl)cc1)oc1ccccc12 (stereo not drawn) | 21.8
69 | Cc1cccc(NC(=O)CN2C(=O)COc3ccc(Cl)cc32)c1C | 8.74
70 | CCOC(=O)c1[nH]ncc1CN1CCCC(C(=O)c2ccc(C(C)(C)C)cc2)C1 (stereo not drawn) | -17.6
71 | Cc1cc(Cl)ccc1OCCCC(=O)NC1CCN(C)CC1 | -51.2
72 | CCc1c(C)sc(NC(=S)N2CCN(C(=O)C3CCCO3)CC2)c1C(=O)OC (stereo not drawn) | -13
73 | NS(=O)(=O)c1ccc(N2C(=O)C(=O)/C(=C(/O)c3ccccc3)C2c2ccc(Cl)cc2)cc1 (stereo not drawn) | 18.1
74 | COC(=O)c1c(C)oc2c1cc(NS(=O)(=O)c1ccc(C(=O)O)cc1)c1ccccc12 | 7.86
75 | CC(C)(OC(=O)c1ccc(F)cc1)c1cc2ccccc2c(=O)o1 | 3.1
76 | O=C(N=Nc1c(O)[nH]c2ccccc12)c1ccc(CN2CCOCC2)cc1 | 22.9
77 | O=C(NCc1ccc(Cl)cc1)c1cccc(S(=O)(=O)N2CCCC2)c1 | -30.9
78 | Cc1ccc(CNC(=O)c2nc3nc(C)cc(C)n3n2)cc1 | 14.4
79 | CCOC(=O)C(=CNc1ccc2c(c1)nnn2-c1ccc(Cl)cc1)C(=O)OCC | -5.02
80 | Cc1ncoc1C(=O)N1CCCC(C(=O)c2cccc(OC(C)C)c2)C1 (stereo not drawn) | 10.3
81 | COc1ccc(N2CCN(CC(O)COCc3ccccc3)CC2)cc1.Cl (stereo not drawn) | -25.2
82 | c1ccc(-n2nnnc2Cc2nnnn2-c2ccccc2)cc1 | 50.3
83 | O=C(NCc1ccccc1CN1CCCC1)C1CCN(S(=O)(=O)c2ccc(F)c(F)c2)CC1 | -59.1
84 | O=C(O)CCCN=C1NC2(CCCC2)Cc2ccccc21 | -39.6
85 | O=C1C=C(NCc2ccc(Cl)cc2)CCC1 | -25.2
86 | N#CCCN(Cc1ccccc1)S(=O)(=O)c1cccs1 | -16.5
87 | Cc1ccc(C(=O)NCCNC(=O)c2ccccc2)cc1 | 8.24
